Test results reported in paper PMC4336329 (PLoS ONE, 2015).
About 14,000 (4.5%) of roughly 310,000 compounds showed an effect of 50% or more. Effects have a minus sign here. The sample as a whole holds a higher share of strong results than the screen did.

These molecules were tested against human ether-à-go-go-related gene (hERG) potassium channel (human, UniProt Q12809) (assay: primary screen, population patch clamp on CHO cells stably expressing hERG; higher = less effect of the substance).
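Further: peak tail current of the secondary pulse compared with the same well before compound.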

Sequence of human ether-à-go-go-related gene (hERG) potassium channel (Q12809 whole entry, looked up): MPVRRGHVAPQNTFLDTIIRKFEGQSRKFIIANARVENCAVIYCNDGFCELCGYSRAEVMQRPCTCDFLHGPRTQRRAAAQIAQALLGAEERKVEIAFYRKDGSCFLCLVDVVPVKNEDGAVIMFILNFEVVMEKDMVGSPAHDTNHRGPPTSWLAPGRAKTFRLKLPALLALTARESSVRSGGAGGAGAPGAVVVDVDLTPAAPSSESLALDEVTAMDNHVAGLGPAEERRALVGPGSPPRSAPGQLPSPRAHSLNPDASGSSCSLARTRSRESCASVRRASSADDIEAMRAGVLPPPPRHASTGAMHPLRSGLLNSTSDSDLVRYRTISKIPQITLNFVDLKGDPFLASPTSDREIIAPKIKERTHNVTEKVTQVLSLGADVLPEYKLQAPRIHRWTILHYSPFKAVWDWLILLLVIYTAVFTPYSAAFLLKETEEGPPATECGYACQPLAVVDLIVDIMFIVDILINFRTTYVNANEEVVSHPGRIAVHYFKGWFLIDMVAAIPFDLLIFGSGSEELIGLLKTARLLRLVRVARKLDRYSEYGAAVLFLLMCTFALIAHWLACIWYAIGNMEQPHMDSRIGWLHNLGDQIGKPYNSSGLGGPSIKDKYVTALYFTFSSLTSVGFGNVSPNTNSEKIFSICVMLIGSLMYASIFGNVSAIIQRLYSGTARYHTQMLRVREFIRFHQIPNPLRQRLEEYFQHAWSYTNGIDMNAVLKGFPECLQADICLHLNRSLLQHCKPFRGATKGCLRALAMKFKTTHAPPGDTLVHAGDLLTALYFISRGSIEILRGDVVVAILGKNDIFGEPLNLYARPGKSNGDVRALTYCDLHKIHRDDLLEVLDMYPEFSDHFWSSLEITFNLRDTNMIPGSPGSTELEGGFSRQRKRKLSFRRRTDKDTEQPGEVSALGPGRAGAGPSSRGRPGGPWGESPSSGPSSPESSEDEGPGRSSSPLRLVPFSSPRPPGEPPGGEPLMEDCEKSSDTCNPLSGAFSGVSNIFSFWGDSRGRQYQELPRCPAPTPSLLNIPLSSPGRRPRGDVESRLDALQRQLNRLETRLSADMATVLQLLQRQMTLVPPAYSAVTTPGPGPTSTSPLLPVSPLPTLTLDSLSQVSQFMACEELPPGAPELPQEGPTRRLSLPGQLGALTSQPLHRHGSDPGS

Row | Compound | hERG current change (%, negative = inhibition) at 10uM [%]
1 | O=C(COC(=O)CC1Sc2ccccc2NC1=O)NCc1ccccc1 (stereo not drawn) | -21.4
2 | O=C(OCc1nc2ccccc2[nH]1)C1CCCCC1 | 2.85
3 | CN(C)CCN(C(=O)c1ccc2ccccc2c1)c1nc2c(F)cccc2s1.Cl | -10.2
4 | Br.COc1ccc(C2=Nn3c(C)nnc3SC2)cc1 | 0.091
5 | CCOC(=O)N1CCN(C(=O)CN(C2CCCCC2)S(=O)(=O)c2ccc(F)cc2)CC1 | -25.3
6 | CC(=O)NNC(=O)c1csc(Cc2c(Cl)sc3ccc(Cl)cc23)n1 | -19.6
7 | COc1ccc(N2CCN(c3oc(COc4ccc(Cl)cc4)nc3C#N)CC2)cc1 | -2.55
8 | O=C(CCNC(=O)c1ccco1)Nc1ccccc1OC(F)F | 10.4
9 | O=C(NCc1ccccc1Cl)C1CCN(S(=O)(=O)c2cccs2)CC1 | -63.4
10 | CC(=O)N1CCC(=O)N(C(C)C)c2ccccc21 | 3.9
11 | Cc1ccsc1C(=O)NCC(C)(C)N1CCOCC1 | -9.41
12 | CC(C)CN(C(=O)c1ccc(S(=O)(=O)N2CCCC2)cc1)C1CCS(=O)(=O)C1 (stereo not drawn) | -3.52
13 | Cc1ccc(-c2ccc(/C=N/c3ncn[nH]3)o2)cc1Cl | 11.6
14 | Cc1ccc(S(=O)(=O)N(C)C)cc1NC(=O)COC(=O)C1CCN(S(=O)(=O)c2cccs2)CC1 | -81.9
15 | COC(=O)[C@@H]1C[C@@]2(O)[C@H](O)[C@H](O)[C@H](O)C[C@H]2N1CC1CC1 | 6.98
16 | CC(C)n1cc(CN2CCC(n3nccc3NC(=O)Cc3ccccc3)CC2)cn1 | 7.82
17 | CC(=O)N[C@@H](C)c1nc2ccccc2n1CCCN1CCN(c2nc(-c3ccc(C)cc3)cs2)CC1 | -56.2
18 | CN(C)c1nc(N)nc(-c2nc3ccccc3s2)n1 | -3.77
19 | Cc1ccc(C)c(C(=O)NC(C)c2ccc(-n3ccnc3)cc2)c1 (stereo not drawn) | -62.4
20 | COc1ccc(NC(=O)c2ccccc2NC(=O)c2ccco2)cc1 | 18.5
21 | O=C(CSc1nnc(-c2cccnc2)n1Cc1ccco1)c1ccccc1 | -10.3
22 | O=C(c1ccc(F)cc1)N1CCN(c2cnn(-c3ccccc3)c(=O)c2Cl)CC1 | -48.6
23 | O=C(Nc1ccncc1)c1cccc(S(=O)(=O)N2CCCC2)c1 | -60.7
24 | COc1ccc(-c2[nH]ncc2CN2CCN(c3ccccn3)CC2)c(OC)c1 | -31.5

Row | Compound | hERG current change (%, negative = inhibition) at 10uM [%]
25 | CN(CC(=O)Nc1ccc(Cl)c(Cl)c1)C(=O)/C=C/c1ccc(F)cc1 | 1.66
26 | O=C(Nc1ccccc1)/C(=C\c1ccco1)NC(=O)c1ccco1 | -6.57
27 | O=C(c1cc(C(=O)NCc2ccccc2)c(=O)n(Cc2ccccc2)c1)c1cc(Cl)ccc1O | -0.908
28 | NS(=O)(=O)c1ccc(CCNC(=O)CCc2nc3sc4c(c3c(=O)[nH]2)CCCC4)cc1 | 17.6
29 | O=C(Nc1ccccc1-c1nnn(CC(=O)N2CCCc3ccccc32)n1)c1ccc(Cl)cc1 | 8.92
30 | O=C(O)CC(NC(=O)c1ccco1)c1ccco1 (stereo not drawn) | 17.4
31 | COc1ccccc1N1CCN(C2CCN(C(=O)c3cc(OC)c(OC)c(OC)c3)CC2)CC1 | -23.1
32 | CCOc1ccc2nc(COC(=O)c3ccco3)c(C(C)=O)[n+]([O-])c2c1 | 0.493
33 | CCOCCCNC(=O)c1ccc(NC(=O)C2=CSCCO2)cc1 | 15.4
34 | O=C(O)C(=O)O.c1ccc(-c2ccc(OCCCNC3CCCC3)cc2)cc1 | -86.1
35 | C=CCOc1c(CNc2ccc3[nH]c(=O)[nH]c3c2)cccc1OC | 10.1
36 | COc1ccc(NC(=O)CCC(=O)Nc2cc(OC)c(NC(=O)c3ccco3)cc2OC)c(OC)c1 | 20.4
37 | Cc1ccc(-c2cn(-c3ccccc3)c3[n+]2CCCS3)cc1.[Br-] | -29.1
38 | Cc1ccc(CNC(=O)COC(=O)CSc2ccc(Br)cc2C)cc1 | 10.9
39 | COCCNC(=O)/C(C#N)=C/c1c(N2CC(C)OC(C)C2)nc2ccccn2c1=O (stereo not drawn) | -0.67
40 | COc1cccc(C(=O)C2CN(C)CC2c2ccc(Cl)cc2)c1 (stereo not drawn) | -66.4
41 | CCc1cc(=O)oc2c(CN3CCN(C)CC3)c(O)ccc12 | 8.25
42 | CC(Sc1nnc(CNc2cccc3ccccc23)n1-c1ccccc1)C(=O)N/N=C/c1ccco1 (stereo not drawn) | -10.2
43 | COc1ccc(-c2cc3c(=O)n(CC(=O)Nc4cccc(Cl)c4)nc(C)n3n2)cc1 | 14.8
44 | COC(=O)[C@H]1C[C@@H]1[C@H](NC(=O)c1cc(C)on1)c1ccccc1 | 10.3
45 | Cl.NS(=O)(=O)c1ccc(CCNCc2cc(Br)ccc2OCc2ccccc2)cc1 | -71.8
46 | CN(c1ccccc1)S(=O)(=O)c1ccc(Cl)c(C(=O)NCCc2c[nH]c3ccccc23)c1 | -15.8
47 | CCOc1ccccc1OCCC(=O)OCC(=O)Nc1c(C)nn(-c2ccccc2)c1C | 1.41
48 | O=c1cc(CN2CCN(S(=O)(=O)c3ccccc3)CC2)nc2ccc(Cl)cn12 | -56
